Measured values taken from the supplement of paper PMC11417369.
± gives the standard deviation of the averaged measurements. Whole data set: some 25,000 sequences, median “ln(normalized median fluorescence intensity)” near 8.6, cut for the highest 2% near 10. This excerpt belongs to a sample that is enriched for the highest values.

Tested on: PfAP2-EXP AP2 domain (GST-tagged)
Test: gcPBM binding intensity (ln(normalized median fluorescence intensity)); higher = stronger DNA binding
Outline: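 Binding intensity values are the highest Masliner-normalised natural-log median intensity among replicate spots of either probe orientation. The binding step lasted 1 h in 1× PBS with 1% milk, 0.2 mg/ml BSA, 0.5% salmon testes DNA and 0.03% Triton X-100, using GST-tagged P. falciparum DNA-binding domains expressed in E. coli on an Agilent 4 × 180k array of primer-extended double-stranded 36-bp intergenic genomic probes plus negative controls. Alexa488 anti-GST antibody and a 488 nm scan detected bound protein.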

Row | Sequence | gcPBM binding intensity (ln)
1 | GGGGGGAGGGTGAATACACACGTAATAATCATAAAC [CACACA_site8502] | 10.6 ± 0.22
2 | TTTTTTTTTAAAACATAATAAAAAATAAAACAACCT [GTGCAC_negctrl_site92] | 8.77 ± 0.28
3 | ATATATATATATATATGTACTCATATTTTATTATTT [XGTACX_site898] | 10.1 ± 0.3
4 | AAAAAAAATATATTACAAAACTTAGGATCCTAATAT [CACACA_negctrl_site470] | 8.48 ± 0.39
5 | AGTTTATAGTGATATTGTACATATATATATATATAT [XGTACX_site572] | 10.2 ± 0.66
6 | AAAAATAAAAAAATGACACACATATATATATATATA [CACACA_site2307] | 10 ± 0.53
7 | GAAATTAAATGACATACACACTATATTATATATTTT [CACACA_site5693] | 8.34 ± 0.35
8 | ATATATATATATGTATGTACACATATTTTTTAACTT [XGTACX_site431] | 10.42 ± 0.042
9 | TATCATATAAAACATGCACACATATGTACTCTTATA [CACACA_site9249] | 8.77 ± 0.31
10 | TAAAAAAAAACATATACACACAAAAACGTACACATA [CACACA_site1354] | 8.86 ± 0.36
11 | TATATATATATATGTACACACATATATACCTTTCAT [CACACA_site2679] | 10.1 ± 0.27
12 | AATAAAAAACATGAAAGTACTTTAAAAAAGGTAATA [XGTACX_site1897] | 8.9 ± 0.45
13 | CATTTAAAATTTGTTTGTACATATATATATATATAT [XGTACX_site6729] | 10.2 ± 0.26
14 | TTAATATATTTTAAAAGTACATAATATTATTTTTTA [XGTACX_site3642] | 8.04 ± 0.26
15 | TTTTTTTAATTAGTTTGTACATATTGTTATAATATA [XGTACX_site6294] | 8.56 ± 0.4
16 | AAATTTATAAAGAACACACACATATATATATATATA [CACACA_site48] | 10.2 ± 0.27
17 | ATGTAGAATTGTAAATGTACATGAAACACATATTCA [XGTACX_site3436] | 8.79 ± 0.34
18 | AAGACAAAACAAAGAAGTACATATATATATATATAT [XGTACX_site4067] | 10.3 ± 0.4
19 | TGATATATATATATATATATAACACACGCAAAAAAA [TGCATGCA_negctrl_site240] | 8.73 ± 0.51
20 | TACATCTTACTACTTATAATATAATATAGTATGAAT [TGCATGCA_negctrl_site8] | 8.21 ± 0.43
21 | TTAATAACGTAATGTAAATGTTTCATACCCTTTTTT [CACACA_negctrl_site988] | 8.36 ± 0.43
22 | CACACCCACAAAAACACACACAAAGGTGTTCTTATA [CACACA_site1293] | 9.43 ± 0.64

Row | Sequence | gcPBM binding intensity (ln)
23 | TAATATTCAATTATACGTACACATATATATATATAT [XGTACX_site4245] | 10.2 ± 0.2
24 | GGTTAGACGAAATATACATGCAATGGAAAATAAGTT [TGCATGCA_site23] | 9.42 ± 0.24
25 | TTAATAAAAGCCCATGCACACCTTAGAAAGTTTTAT [CACACA_site8003] | 8.43 ± 0.45
26 | TGACCGTTTTAAGAGTGTACAAAAAAAAAAAAAAAA [XGTACX_site4141] | 8.21 ± 0.43
27 | AAAAAAAAAAAAATGTAATTTTTTAATTATTTATAT [GTGCAC_negctrl_site436] | 7.96 ± 0.43
28 | AACAATTAGAATAACGCATGCATTTATAATATAGAA [TGCATGCA_site595] | 9.52 ± 0.071
29 | TGGTTTCAATAATTAATAAAATATATTATTGTGAAA [CACACA_negctrl_site442] | 7.95 ± 0.41
30 | AAATGTTGAAATGATACACACATATATATATATATA [CACACA_site2517] | 10.3 ± 0.32
31 | TATATATTATATATATGTACATATTGTTGTGTATAT [XGTACX_site767] | 8.63 ± 0.29
32 | TATATATATATACATACATGCATATATATATATATA [TGCATGCA_site513] | 10.2 ± 0.54
33 | ATATATTTATATTTGTGTACATATTTATTATATTTA [XGTACX_site404] | 8.46 ± 0.28
34 | ACAAATACAAAAAAAGGTACACACATAATATATTTA [XGTACX_site5515] | 8.72 ± 0.51
35 | TACACAAGGGGAAAAATATATATATATATATATATA [TGCATGCA_negctrl_site217] | 10.2 ± 0.57
36 | TATAAAAAAAAAAAATATATATATATATAAATATAA [TGCATGCA_negctrl_site367] | 8.2 ± 0.31
37 | ATATATATATATATGTGTACATATATTAAGATATAT [XGTACX_site1065] | 10 ± 0.3
38 | TTATACTAAATGAACACACACACATATATATATATA [CACACA_site99] | 10 ± 0.5
39 | CTTAAGTAAAATTAAAGTACATGGACAAAAAATATA [XGTACX_site7900] | 8.87 ± 0.28
40 | ACGTATCAAAAAATTTGTACATATATATATATATAT [XGTACX_site1024] | 10.1 ± 0.35
41 | ATTACAAATATAATATGTACTTAAATATAATTAAAA [XGTACX_site7038] | 8.17 ± 0.34
42 | AAAAAAAAAAAATACACACACACATATATATATATA [CACACA_site731] | 10.2 ± 0.18
43 | TGCAAATTTAACAAAAAAAAAAAAAAAAAAAAAAAA [GTGCAC_negctrl_site64] | 7.88 ± 0.45
44 | TAAAATATAATAAAATGTACACGCATGCAATAGAAT [XGTACX_site7434] | 9.99 ± 0.47

Row | Sequence | gcPBM binding intensity (ln)
45 | ACATTTTTTTCATATCGTACATATTATAATATTTTC [XGTACX_site6524] | 8.9 ± 0.39
46 | ATACTAAAAATGAATGTACACATATATATATATATA [TGCATGCA_negctrl_site209] | 10.2 ± 0.33
47 | ATATAAATAAAAAAAAGTACATAATATATAAAAATA [XGTACX_site3065] | 8.72 ± 0.33
48 | GAAACGTTTTTGAGTAGTACACACACAATAAGGATG [XGTACX_site6809] | 9.02 ± 0.45
49 | TTTATAATTTATATCACACATATATCTGTAATAAAT [CACACA_site5048] | 8.24 ± 0.44
50 | CATATATACACATACACACACACACGGACACGCACA [CACACA_site6910] | 8.87 ± 0.53
51 | TATATATATATATATACATGCATATTTTTTATTTTT [TGCATGCA_site464] | 10.3 ± 0.31
52 | TTTTTTTTTTACTTCACACATATACATTTATATTTA [CACACA_site4385] | 8.7 ± 0.44
53 | ATAAATATATATATAGTGCATATAAGCCACCTTCAA [GTGCAC_site9628] | 8.86 ± 0.014
54 | ATAACATTCAAAAAATGTACAAACATATGAATAAAT [XGTACX_site7013] | 8.62 ± 0.47
55 | CCCCCCCACGGACACACACACATACATACCACATAT [CACACA_site5303] | 10.3 ± 0.19
56 | AAAAATAAAAAAAGCACACACATATATATATATATA [CACACA_site1885] | 10.2 ± 0.28
57 | GTAAGTTGTGCATTCACACACATATATATATATATA [CACACA_site3303] | 10.2 ± 0.28
58 | ATTTATATTTTTTAATGTACATTTATATGTATACAA [XGTACX_site4555] | 8.78 ± 0.41
59 | AGCTCTCAAAATTATTCACACGTGTCCTGTTATATA [CACACA_site5415] | 9.26 ± 0.47
60 | AAATATTAAATGGAAAACAAATATATATATCTTAAT [XGTACX_negctrl_site383] | 8.56 ± 0.38
61 | AAATGAATTATATAATATATATAAATAAATAAATAA [CACACA_negctrl_site359] | 8.46 ± 0.18
62 | AAATAAAAAGTAAAGCGTACAAATGATCAAATAATA [XGTACX_site7898] | 9.04 ± 0.53
63 | TATTAATTAAACCATACACACATAATTTTTTTATAA [CACACA_site843] | 8.21 ± 0.43
64 | AAATTTATAAAGAACACACACATATAAATATAAATA [CACACA_site6174] | 8.93 ± 0.49
65 | TATATATAATTATAAGAACACACATATATATATATA [CACACA_site8786] | 10.2 ± 0.18
66 | ATAAGAAGGAACATAAATATATCATAAAAAAAAAAA [GTGCAC_negctrl_site169] | 8.56 ± 0.35

Row | Sequence | gcPBM binding intensity (ln)
67 | CAACAAAAGTTATTTACACACAAAAGGCAAGGAAAT [CACACA_site7013] | 8.94 ± 0.47
68 | CGCTCTCTTTAATATTGTACATATATATTATATATA [XGTACX_site7017] | 8.77 ± 0.35
69 | GTCCAATAAGGAAGAGTGCAAAAATTAAATAATATA [GTGCAC_site9751] | 8.76 ± 0.28
70 | TAAAAGGATACATATACACACATATATATATATATA [CACACA_site2791] | 10.2 ± 0.42
71 | TATTTAATTACATGAACACACATTAGATATTTTTAA [CACACA_site7405] | 8.14 ± 0.44
72 | AATATTTTATTTTGGGTGCAAAAGAATATTATTTCA | 8.34 ± 0.071
73 | GAATATTCACATACTTGTACATATATATATATATAT [XGTACX_site7302] | 10.2 ± 0.68
74 | CACATAAAATAAGGTGCATGCAAACGAGAAAATAAA [TGCATGCA_site75] | 10.5 ± 0.11
75 | ATTTTTTCATATTCTACACACGTGAACAAATGTGTC [CACACA_site3007] | 8.69 ± 0.36
76 | GGAATATATATACATACACACATATATATATATATA [CACACA_site1666] | 10.1 ± 0.33
77 | TATAAAATGTAATCTGAACACACATATTTTTTTAAT [CACACA_site8521] | 8.11 ± 0.37
78 | AAAAAAAAGGAAAATAAAAATAAAAAAAAATAATAA [XGTACX_negctrl_site601] | 8.53 ± 0.52
79 | ATTCATATATTTATTGCATGCAAAGTAAAATAAATA [TGCATGCA_site307] | 10.23 ± 0.099
80 | TAATATTATATTATATGTACATAACAAATTATATTT [XGTACX_site4296] | 8.6 ± 0.21
81 | ATAAAATAAAATTGGTGTACTTTTGATAAAATAAAA [XGTACX_site4264] | 8.24 ± 0.28
82 | TTTTTTTTTTTTTTTGCACACAGGGTGTAGGACAAG [CACACA_site2842] | 8.6
83 | GTTTGGTGGTGTTTTGGTACGTACGGGGGGGTATGT [XGTACX_site1983] | 10.6 ± 0.19
84 | ATTTTTTTTATTTTTTCAATATATATATATATATAT [CACACA_negctrl_site1444] | 10.2 ± 0.19
85 | TTTATATATATAAATATGTAGATAACAATATTCTGA [TGCATGCA_negctrl_site554] | 8.16 ± 0.44
86 | CCATTCAAATTTCGCACACACATACAAAAAAAAAAA [CACACA_site3093] | 8.59 ± 0.42
87 | AAAAAAAAAGATCACACACACATAAATATAAACAAA [CACACA_site5285] | 8.48 ± 0.26
88 | ATATAAATAAAAAAAAAAAAAAAAAAAAAAAAAAAA [CACACA_negctrl_site972] | 8.01 ± 0.43
